40 sequences from the OligoGym collection can be followed below.
Further: reference of the scale not given here.

One assay concerns the target RHOH. The experiment in a line: pooled miR-30 sensor sort-seq; sequence = guide strand. Conditions: shRNA.
In turn, AATTTCACCAATCCACTTGTTC yielded a sensor-assay potency score (higher = more potent) of -0.62. Sequence TAATTTCACCAATCCACTTGTT had a sensor-assay potency score (higher = more potent) of 0.134. TTCTCGTACACTGTGGGCTTGT had a sensor-assay potency score (higher = more potent) of -0.506. On the same count and under the same terms, the figure for TAGCACATCAGCACCACGTCTG is 0.265.

TTGATGGAGAAGAGCCTCCTTC: the sensor-assay potency score (higher = more potent) is -0.911. On the same count and under the same terms, for TACACTGTGGGCTTGTAGGCCT the value was -0.53; for TTCTGAAGGCGTCATTGCCGGC, -1.35. TAGGCCTCCGGGAAGGTCTCGG: the sensor-assay potency score (higher = more potent) is -0.658.

For AACACCTGCTGTACTCCCCGAT, the sensor-assay potency score (higher = more potent) is -0.621. Same read-out and setting: the figure for AAACACCTGCTGTACTCCCCGA is -0.993; for TTCACTTGTAGAGTGTAGTTAG it is 0.0342.

Turning to TCCATGAAGACGTCCACCCCTG, the sensor-assay potency score (higher = more potent) was -1.1.

Consider AAGCGCACCAACAGAGAGGTTT, for which the sensor-assay potency score (higher = more potent) was -0.535. As to AAGGTCTCGGAGGTGAAGCGCA, the sensor-assay potency score (higher = more potent) was -0.81. TGTGTTCTCGTACACTGTGGGC: the sensor-assay potency score (higher = more potent) is -1.21. TTGTAGAGTGTAGTTAGTGAAA displayed a sensor-assay potency score (higher = more potent) of -1.62.

Another assay has as its target RHOJ. The description is as above. Conditions: shRNA.
In turn, TTTGAGACCTTTCTGAGTCAGA gave a sensor-assay potency score (higher = more potent) of -0.62. Take ATAGTGGTCAAACACAGTGGGC: the sensor-assay potency score (higher = more potent) was -0.911.

In the case of TTCTCTTTCATATACAGCAAAC, the sensor-assay potency score (higher = more potent) was -1.56.

The sequence TCAACATCTTCTTCTCGTCGTT came in with a sensor-assay potency score (higher = more potent) of 0.0564. Sequence TTGACTTTGTTTTTGATGCGAT had a sensor-assay potency score (higher = more potent) of -0.0639. Sequence TTGGCTGCCATTCTCATCCCTG yielded a sensor-assay potency score (higher = more potent) of -0.433. TTCTTCTCGTCGTTGCCCCTGC came in with a sensor-assay potency score (higher = more potent) of -0.309. On the same count and under the same terms, for TTTCTCTTTCATATACAGCAAA the value was -0.918.

The sequence TAGCACTGTGCTCCGATCGCTT displayed a sensor-assay potency score (higher = more potent) of -0.602.

TTCAACATCTTCTTCTCGTCGT yielded a sensor-assay potency score (higher = more potent) of 0.937. For the sequence TTCTGAGTCAGAGCTGAACATT, the sensor-assay potency score (higher = more potent) was -1.66.

AACATCTTCTTCTCGTCGTTGC displayed a sensor-assay potency score (higher = more potent) of 0.438.

The next assay deals with RIC8A. Described as above. The note with it: shRNA.
Sequence TTTGAGGATCTCCATGGCCCGC displayed a sensor-assay potency score (higher = more potent) of -1.76. The same measure, in the same setting: the figure for TAGTCTCGCACATGGCATCCTG is -1.08; for TTGGGCATCATCAAACGTGAAG it is -0.89; for AACATCCAGACACTTGAGGGGC it is -0.627.

With TTCACTCCCATGAACTCCGTGG, the sensor-assay potency score (higher = more potent) was found to be 0.138. On the same count and under the same terms, the figure for TACAACATCCATGTCTGCGGAC is -0.737; for TACACTCTCCTTCAGCCTGTGT it is -1.16; for TTGTTCCGCAGCATCTCCCCAA it is -0.652. TGGGCCTTCAGGAACTTCCTGG showed a sensor-assay potency score (higher = more potent) of -0.964. On the same count and under the same terms, for AAGAACTGGACATCGTGGGGGA the value was 0.415; for TTTCAGCTCCTGAAACAGCTGC, -0.481. The same measure, in the same setting: for TTCTAGCACAAGAAGACCGTTG the value was 0.199.
